Screening data from PubChem.
In the library only some 21% were active in any assay of this set; here they are far more common.
IL1B secr inh – blocks inflammasome-driven IL-1 beta release; THP-1 LPS/ATP IL-1B secretion, AlphaLISA, 16 h; hits give low values; activity change, % at 57.5 µM; 360,000 compounds, 4.7% hits; in the data active means activity change below about -50%; inconclusive means mostly about -30% to -49%; further: on the % scale 0 is the no-effect control and ±100 the full control effect
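Secreted IL-1B measured by AlphaLISA bead assay after 16 h compound exposure of THP-1 cells; compounds (final up to 57.5 uM) added 1 h before LPS (250 ng/mL) and ATP (1.25 mM) stimulation; lower signal means less secretion.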
DRD3 agonist – D3 dopamine receptor (human) agonism | AID 652048 | P35462 | 410,000 compounds, 0.58% hits | D3R DiscoveRx beta-arrestin cells, luminescence, 90 min | max activation, %; in the data active means max activation above about 30%; further: 0% is about no effect
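Cells at 1500/well, incubated overnight, then treated with pinned compounds (dopamine as control) for 90 min at 37 degrees C. DiscoveRx reagent added for 30 - 60 minutes at room temperature; luminescence read.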
TDP1 cell CPT – DT40-hTDP1 cell growth loss with CPT. chicken DT40 Tdp1-/-;hTDP1 cells + 20 nM CPT, ATP luminescence, 48 h. Potency, µM (highest dose often 46.2 µM), inactives show at the top dose activity change, negative = growth inhibition, actives largely listed as inhibitors. AID 686979. 420,000 compounds, 12% hits; further: potency means the concentration at half of the fitted maximal effect; on the % scale 0 is the no-effect control and ±100 the full control effect; nearly all actives have a fitted effect of over 55% in size
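Chicken DT40 Tdp1-/- cells complemented with human TDP1, 400 cells/well, exposed to compounds plus 20 nM camptothecin for at least 48 h at 37 C; viability read as ATP content by CellTiter-Glo luminescence.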
D3 antag – blocks the human D3 dopamine receptor; AID 652054; max response, negative = inhibition, %; 360,000 compounds, 2.5% hits; D3R cells, DiscoveRx beta-arrestin luminescence, antagonist mode; hits give low values; P35462; in the data active means max response below about -50%; inconclusive means no clear call, values can overlap the other calls; further: on the % scale 0 is the no-effect control and ±100 the full control effect
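Cells expressing the human receptor were seeded at 1500 cells/well, incubated overnight at 37 degrees C in 5% CO2, then exposed to library compounds with dopamine controls for 90 minutes at 37 degrees C before luminescent detection.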
ClpP mod – qHTS Assay for Activators of ClpP | purified B. subtilis ClpP, FRET peptide cleavage, 20 min | Potency, µM (titrated, usually from 57.5 µM), for inactives: top-dose activity change, negative = active | 340,000 compounds, 1.9% hits | AID 651965, 2013; active means well fitted falling curve with a large enough effect; inconclusive means small, poorly fitted or top-dose-only effect; inactive means no such curve, though single readings can be large or run the other way; further: potency means the concentration at half of the fitted maximal effect; the source files actives as falling curves though it sought activators and does not explain the sign; nearly all actives have a fitted effect of over 65% in size
Target sequence (P80244 whole entry, looked up): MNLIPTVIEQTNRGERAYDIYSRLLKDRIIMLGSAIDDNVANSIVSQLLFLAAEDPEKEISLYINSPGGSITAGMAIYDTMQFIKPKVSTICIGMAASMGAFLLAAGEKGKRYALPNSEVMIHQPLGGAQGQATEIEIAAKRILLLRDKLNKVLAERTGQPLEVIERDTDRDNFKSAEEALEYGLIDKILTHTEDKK
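FRET quenching reversal measured ClpP activation: 10 microg/mL B. subtilis ClpP at pH 8 with the FRET-FV decapeptide, read at 430 nm after 320 nm excitation. The 20-min minus 0-min signal was scaled between DMSO/no-enzyme wells and ADEP (5.8 microM final).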
DT40 TDP1 no CPT – qHTS for Inhibitors of human tyrosyl-DNA phosphodiesterase 1 (TDP1): qHTS in cells in absence of CPT; DT40 Tdp1-/- hTDP1 cells, no CPT, ATP luminescence, 48 h; Potency, µM (highest dose often 46.2 µM), for inactives: top-dose activity change, negative = growth inhibition, hits mostly inhibitors; 420,000 compounds, 15% hits; AID 686978, 2013; further: potency means the concentration at half of the fitted maximal effect; on the % scale 0 is the no-effect control and ±100 the full control effect; nearly all actives have a fitted effect of over 55% in size
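Chicken DT40 Tdp1-/- cells complemented with human TDP1, screened without camptothecin (DMSO vehicle only), 400 cells/well. Compounds pin-transferred, cells incubated at 37 °C for at least 48 hr. Growth read as ATP-dependent luminescence (CellTiter-Glo, 30 min at RT).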
* hit, by the source's call; ? = inconclusive; / = not tested or not shown; [ ] = remark or other dose. Unless noted, the call rests on the fitted dose curve; in most records, active means well fitted inhibition curve with a large enough effect; inconclusive means small, poorly fitted or top-dose-only effect; inactive means flat fitted curve, though single readings scatter.

SMILES	IL1B secr inh	DRD3 agonist	TDP1 cell CPT	D3 antag	ClpP mod	DT40 TDP1 no CPT
Cc1ccc(N2C(=O)CC(SCC(=O)Nc3ccc(S(N)(=O)=O)cc3)C2=O)cc1 (centres undefined)	-6	4	?	2	/	?
CCN(CC)S(=O)(=O)c1cccc(C(=O)Nc2ccc3c(c2)OCO3)c1	-4	13	?	0	/	?
CCN1CCCC1CNC(=O)c1cnn(-c2ncc(C)c(-c3ccc(F)cc3)n2)c1C(C)C (centres undefined)	/	/	-3%[9.04 µM]	/	/	-16%
COCCNc1c2c(c(C#N)c3nc4ccccc4n13)CCCC2	13	5	26µM*	7	-1%	21µM*
Clc1cccc(-n2ncc3c(N4CCC(Cc5ccccc5)CC4)ncnc32)c1	/	1	-15%	/	-1%	-3%
CCCCCCCCCCCCCCCCCC(=O)OCCO	/	-10	?	/	/	-40%
COc1cccc(CN(C)C(=O)CCNC(=O)c2ccco2)c1	7	1	1%	-13	0%	4%
Cc1cccc(C)c1-n1ncc(C(=O)N2CCN(c3ncccn3)CC2)c1C1CCN(C(=O)OC(C)(C)C)CC1	/	-3	?	/	0%	?
CN(C)S(=O)(=O)c1ccc(N2CCOCC2)nc1	-8	-10	-2%	5	-6%	-7%
C[C@@H]1CN([C@H](C)CO)C(=O)CCCn2nncc2CO[C@@H]1CN(C)S(=O)(=O)c1ccc(F)cc1	12	-7	12%	26	-2%	?
O=C1/C(=C\c2ccccc2)CN(C(=O)CCN2CCCCC2)C/C1=C/c1ccccc1	-67*	-8	1.3µM*	-62*	?	1.5µM*
Clc1ccc(SCc2cc(N3CCOCC3)nc(-c3ccccn3)n2)cc1	-12	-23	5.8µM*	-53*	/	3.3µM*
Cc1cc(C)n(C(=O)c2c([N+](=O)[O-])c(C)nn2C)n1	-11	-5	-13%	-29	1%	-1%
CC(C)(C)c1nn(-c2ccccc2)c2[nH]c(=O)c(CNCc3ccc4c(c3)OCO4)cc12	42	-25	18µM*	-11	-16%	?
Cc1ccc(N2CCN(S(=O)(=O)c3ccc(F)c(C(=O)Nc4ccc(Cl)cc4Cl)c3)CC2C)cc1 (centres undefined)	/	1	?	/	-4%	?
CCOC(=O)CC(=O)CSc1nc2c(sc(=S)n2-c2ccc(C)c(C)c2)c(=O)[nH]1	-4	6	-3%	3	/	-14%
CCCOc1ccc(CCc2n[nH]c(=S)n2Cc2ccccc2)cc1	-10	0	?	-55*	-1%	21µM*
O=C(O)c1ccccc1Nc1ccnc(C(F)(F)F)c1	30	-4	?	-2	-2%	?
CCC(Sc1nc2ccccc2c(=O)n1CCc1ccc(OC)c(OC)c1)C(=O)N(CC)CC (centres undefined)	/	-6	6.5µM*	/	-2%	6.5µM*
COc1cc2nc(SCC(=O)Nc3ccc(F)cc3)n3nc(CCn4c(C)nc5ccccc54)nc3c2cc1OC	/	-9	2.1µM*	/	-8%	5.2µM*
Brc1cc(Br)c[n+](CCc2ccccc2)c1	/	/	11µM*	/	-2%	14µM*
COc1cccc(NC(=O)[C@@H](NC(=O)N2CCn3c2nc2ccccc23)C(C)C)c1	5	-6	-13%	-7	/	13µM*
Brc1ccccc1OCCN1CCCC1	-1	-12	5%	-62*	/	-28%
COC(=O)c1cc2c(C)c(C)c3ccccn3c-2c1C(=O)OC	-13	4	26µM*	-52*	2%	?
CC[C@]12c3[nH]c4ccccc4c3CCN1C(=O)C(CC(=O)NCC13CC4CC(CC(C4)C1)C3)C[C@@H]2C(=O)N1CCN(C(=O)C2CC2)CC1 (some centres undefined)	0	-1	5.2µM*	-13	0%	5.2µM*
COCCCNC(=O)Cc1c(C)c2c(cc(C)c3c(C(C)(C)C)coc32)oc1=O	-3	11	1.3µM*	43	3%	1.3µM*
Cc1ccc(CN2c3ccccc3-c3nc(SCC(=O)NCCc4ccccc4)ncc3S2(=O)=O)cc1	/	3	?	/	?	?
